The results in this text go back to PubChem BioAssay (EPA / NIEHS).

Read-out in one assay: TIMP1, TIMP1 (gene 7076)
Description: LTEA_HepaRG_TIMP1: Life Technologies and Expression Analysis (LTEA) Assay for TIMP1 using HepaRG (AID 2283534; active means hit-call score of the fitted dose curve at least 0.9, where 1 is the maximum; inactive means score below 0.9). The note with it: mRNA level, 48 h; actives raise or lower the signal. In outline: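 Bidirectional change in TIMP1 transcript versus 0.5% DMSO, measured by TaqMan qRT-PCR with three housekeeping genes for normalization. HepaRG human liver cells dosed 48 h in duplicate, top concentration 100 uM with half-log dilutions.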

Read-out in assay [1]: Tumor necrosis factor receptor 1 (TNFRSF1A), TNFRSF1A (gene 7132)
Description: LTEA_HepaRG_TNFRSF1A: Life Technologies and Expression Analysis (LTEA) Assay for Tumor necrosis factor receptor 1 (TNFRSF1A) using HepaRG (AID 2283535; active means hit-call score of the fitted dose curve at least 0.9, where 1 is the maximum; inactive means score below 0.9). As to conditions: mRNA level, 48 h; actives raise or lower the signal. In short, it runs like this: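 mRNA measured by qRT-PCR (TaqMan, Fluidigm arrays) against ACTB/GAPDH/POLR2A housekeepers after 48 h chemical exposure of HepaRG cells. Top concentration 100 uM, half-log 8-point series, duplicates; vehicle 0.5% DMSO, both fit directions.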

Read-out in assay [2]: Thyroid Hormone Responsive (THRSP), THRSP (gene 7069)
Put plainly: LTEA_HepaRG_THRSP: Life Technologies and Expression Analysis (LTEA) Assay for Thyroid Hormone Responsive (THRSP) using HepaRG (AID 2283536; active means hit-call score of the fitted dose curve at least 0.9, where 1 is the maximum; inactive means score below 0.9). As to conditions: mRNA level, 48 h; actives raise or lower the signal. In short, it runs like this:
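Differentiated human HepaRG cells were exposed in duplicate for 48 h in serum-free induction medium to eight concentrations (top 100 uM, half-log steps, 0.5% DMSO). Expression was quantified by TaqMan qRT-PCR, normalized to ACTB, GAPDH and POLR2A, with bidirectional fitting against DMSO.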

Read-out in assay [3]: Cellular tumor antigen p53 (Homo sapiens) (UniProt P04637)
Description: LTEA_HepaRG_TP53: Life Technologies and Expression Analysis (LTEA) Assay for Tumor Protein P53 (TP53) using HepaRG (AID 2283537; active means hit-call score of the fitted dose curve at least 0.9, where 1 is the maximum; inactive means score below 0.9). As to conditions: mRNA level, 48 h; actives raise or lower the signal. In outline: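 Differentiated HepaRG cells in serum-free induction medium exposed 48 h in duplicate to 8 half-log concentrations, top 100 uM, 0.5% DMSO. TP53 mRNA by TaqMan qRT-PCR (Fluidigm), normalized to ACTB, GAPDH, POLR2A; fitted bidirectionally versus DMSO.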

Read-out in assay [4]: UDP glucuronosyltransferase (UGT1A1), UGT1A1 (gene 54658)
Description: LTEA_HepaRG_UGT1A1: Life Technologies and Expression Analysis (LTEA) Assay for UDP glucuronosyltransferase (UGT1A1) using HepaRG (AID 2283538; active means hit-call score of the fitted dose curve at least 0.9, where 1 is the maximum; inactive means score below 0.9). As to conditions: mRNA level, 48 h; actives raise or lower the signal. In outline:
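Differentiated human HepaRG cells in serum-free induction medium were exposed in duplicate for 48 h to eight half-log concentrations up to 100 uM in 0.5% DMSO. UGT1A1 mRNA was quantified by TaqMan qRT-PCR, normalized to ACTB, GAPDH and POLR2A, and fitted bidirectionally against DMSO.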

Read-out in assay [5]: UDP glucuronosyltransferase (UGT1A6), UGT1A6 (gene 54578)
Description: LTEA_HepaRG_UGT1A6: Life Technologies and Expression Analysis (LTEA) Assay for UDP glucuronosyltransferase (UGT1A6) using HepaRG (AID 2283539; active means hit-call score of the fitted dose curve at least 0.9, where 1 is the maximum; inactive means score below 0.9). The note with it: mRNA level, 48 h; actives raise or lower the signal. In short, it runs like this: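 Expression was quantified by TaqMan qRT-PCR on Fluidigm arrays with ACTB/GAPDH/POLR2A normalization and bidirectional fitting against 0.5% DMSO. HepaRG cells (~100,000/well) were treated in duplicate for 48 h at eight half-log concentrations up to 100 uM in serum-free induction medium.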

Read-out in assay [6]: X-box binding protein 1 (XBP1), XBP1 (gene 7494)
Description: LTEA_HepaRG_XBP1: Life Technologies and Expression Analysis (LTEA) Assay for X-box binding protein 1 (XBP1) using HepaRG (AID 2283540; active means hit-call score of the fitted dose curve at least 0.9, where 1 is the maximum; inactive means score below 0.9). As to conditions: mRNA level, 48 h; actives raise or lower the signal. In short, it runs like this:
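XBP1 transcript by qRT-PCR (housekeeping-normalized: ACTB, GAPDH, POLR2A) after 48 h chemical treatment of HepaRG cells, 8-point half-log series topping at 100 uM, vehicle 0.5% DMSO. Gain and loss of signal fitted relative to DMSO.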

The nature of assay [7]: LTEA_HepaRG_LDH_cytotoxicity: Cytotoxicity Assessment in the Life Technologies and Expression Analysis (LTEA) Assay (AID 2283563). In short, it runs like this: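 LDH release into culture medium read after 48 h chemical treatment of HepaRG cells. Duplicate wells, eight-point half-log series topping at 100 uM, 0.5% DMSO vehicle and baseline.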
Assay [8] can be described thus: ATG_XTT_Cytotoxicity: Cytotoxicity Assessment in the Attagene TRANS-FACTORIAL HepG2 Assay (AID 2283584). In outline: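 Viability endpoint from XTT after 24 h chemical exposure of reporter-transfected human HepG2 liver cells; signal loss fitted relative to DMSO negative control.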
The nature of assay [9]: TOX21_p53_BLA_p2_viability: Viability Assessment in the Tox21 HCT-116 p53 Agonism Beta-lactamase Assay, Phase 2 (AID 2283591).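 Further: compound exposure lasted 16 h at 37 °C; actives lower the ATP signal meaning cytotoxicity.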 In short, it runs like this: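 HCT-116 p53-bla cells (4000/well) rested 5 h at 37C, then received compounds in DMSO (217-fold dilution) for 16 h at 37C, 5% CO2. After the CCF4 read, CellTiter-Glo was added; ATP luminescence was read after 30 min at room temperature.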

Assay [10] addresses Cellular tumor antigen p53 (Homo sapiens) (UniProt P04637). Put plainly: TOX21_p53_BLA_p2_ratio: Tox21 HCT-116 p53 Agonism Beta-lactamase Assay, Ratio, Phase 2 (AID 2283592). In outline: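 Gain-of-signal p53 agonism was scored from the beta-lactamase FRET ratio (460/530 nm, 405 nm excitation) in HCT116 cells treated 16 h at 37C, 5% CO2, with DMSO serving as negative control and baseline.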

Assay [11] can be described thus: TOX21_p53_BLA_p3_viability: Viability Assessment in the Tox21 HCT-116 p53 Agonism Beta-lactamase Assay, Phase 3 (AID 2283593).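 Further: cells exposed to compound for 16 h before reading.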 In outline: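 HCT-116 cells (4000/well) rested 5 h at 37C, then got DMSO compounds by pin tool (217-fold dilution) for 16 h at 37C, 5% CO2. After the bla read, CellTiter-Glo was added and luminescence read at 30 min, room temperature.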

Assay [12] deals with Cellular tumor antigen p53 (Homo sapiens) (UniProt P04637). Description: TOX21_p53_BLA_p3_ratio: Tox21 HCT-116 p53 Agonism Beta-lactamase Assay, Ratio, Phase 3 (AID 2283596). In outline: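 HCT116 p53-bla cells (4000/well) given compound in DMSO (217-fold dilution) after 5 h, incubated 16 h at 37C. CCF4-AM substrate 2 h at room temperature; 460/530 nm emission ratio, gain fitted against DMSO.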

Assay [13] in a line: TOX21_p53_BLA_p4_viability: Viability Assessment in the Tox21 HCT-116 p53 Agonism Beta-lactamase Assay, Phase 4 (AID 2283597).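 Further: hits lower the luminescence signal meaning cytotoxicity.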 In outline:
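Following a 16 h exposure at 37C, the treated HCT116 wells were first read for the FRET ratio. They were then lysed with CellTiter-Glo, and ATP luminescence was recorded after 30 min at room temperature.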

For assay [14], the target named is Cellular tumor antigen p53 (Homo sapiens) (UniProt P04637). Put plainly: TOX21_p53_BLA_p5_ratio: Tox21 HCT-116 p53 Agonism Beta-lactamase Assay, Ratio, Phase 5 (AID 2283599). In outline: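 HCT-116 cells carrying a p53-inducible beta-lactamase reporter were seeded at 4000 cells/well and dosed after 5 h with compound in DMSO (217-fold dilution). After 16 h at 37C, CCF4-AM substrate was added for 2 h, and the 460/530 nm emission ratio was scored as gain-of-signal versus DMSO.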

Assay [15] in a line: TOX21_p53_BLA_p5_viability: Viability Assessment in the Tox21 HCT-116 p53 Agonism Beta-lactamase Assay, Phase 5 (AID 2283600). In short, it runs like this: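 After the 460/530 nm beta-lactamase measurement, the wells received an ATP-detection luciferase reagent; signal was read 30 min later at RT. Compound treatment lasted 16 h on cells pre-incubated 5 h post-seeding.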
In assay [16] the target is Cellular tumor antigen p53 (Homo sapiens) (UniProt P04637). Put plainly: TOX21_p53_BLA_p4_ratio: Tox21 HCT-116 p53 Agonism Beta-lactamase Assay, Ratio, Phase 4 (AID 2283601). In short, it runs like this: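 HCT116 cells carrying an inducible beta-lactamase reporter were plated at 4000 cells/well, rested 5 h, then exposed to compounds in DMSO (217-fold dilution) for 16 h at 37C. CCF4-AM substrate was loaded 2 h at room temperature; 460/530 nm emission ratio scored gain-of-signal versus DMSO.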

Assay [17] in a line: Tanguay_ZF_120hpf_MORT_legacy: (Legacy) Oregon State University Tanguay Lab 120 Hour Post-fertilization zebrafish Assay for Mortality (AID 2283633). In short, it runs like this:
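Static waterborne exposure from 6 to 120 hpf at 28C of single dechorionated wild-type (5D) embryos per well, 0.64% DMSO final. Death recorded present/absent by brightfield at 24 and 120 hpf.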

Assay [18] can be described thus: Tanguay_ZF_120hpf_YSE_legacy: (Legacy) Oregon State University Tanguay Lab 120 Hour Post-fertilization zebrafish Assay for Yolk Sac Edema (AID 2283634). In short, it runs like this:
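Presence or absence of yolk sac edema was recorded at 120 hpf in surviving larvae. These were wild-type Tropical 5D embryos, chorion removed at 4 hpf, held in static exposure at 28C from 6 hpf with 0.64% DMSO vehicle.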

A short description of assay [19]: Tanguay_ZF_120hpf_AXIS_legacy: (Legacy) Oregon State University Tanguay Lab 120 Hour Post-fertilization zebrafish Assay for Body Axis Malformation (AID 2283635). In outline:
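Binary scoring of axis defects at 120 hpf under brightfield, fitted positive versus DMSO. Tropical 5D embryos, chorion removed by pronase at 4 hpf, were singly exposed in sealed, dark plates at 28C from 6 hpf; DMSO 0.64% final.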

Results filed as inconclusive are left out. Activity calls are given as the source filed them. How the source made its calls, unless noted: active means hit-call score of the fitted dose curve at least 0.9, where 1 is the maximum; inconclusive means response in the unintended direction; inactive means score below 0.9.

Chain of Cellular tumor antigen p53 (Homo sapiens) (P04637 whole entry, looked up): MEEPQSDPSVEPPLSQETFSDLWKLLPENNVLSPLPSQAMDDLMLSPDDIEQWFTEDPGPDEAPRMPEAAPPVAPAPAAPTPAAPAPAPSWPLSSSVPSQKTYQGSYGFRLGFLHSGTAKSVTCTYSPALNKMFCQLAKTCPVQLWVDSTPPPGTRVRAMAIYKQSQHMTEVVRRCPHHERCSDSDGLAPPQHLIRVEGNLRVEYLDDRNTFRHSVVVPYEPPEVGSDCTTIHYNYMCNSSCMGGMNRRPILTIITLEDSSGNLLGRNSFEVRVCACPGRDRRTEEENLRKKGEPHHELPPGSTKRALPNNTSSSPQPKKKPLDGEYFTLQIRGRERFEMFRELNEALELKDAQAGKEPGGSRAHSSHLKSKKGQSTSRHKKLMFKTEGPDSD

With `CCCCC(CC)COC(=O)c1ccccc1C(=O)O` (stereo not drawn), the outcome is “inactive” with TIMP1, TIMP1 (gene 7076); “inactive” in assay [1]; “inactive” in [2]; “inactive” in assay [3]; “inactive” in assay [5]; “inactive” in assay [6]. The call in [7], in assay [8], in assay [9], in [10], in [11] and in [12] was inactive. Also, the molecule was called inactive in [13], in [14], in assay [15], in [16], in assay [17] and in assay [18]. The molecule was called inactive in [19]. Moreover, in assay [4], the AC50 was 64.9 µM (active).

For the molecule `CC1(C)C(C=C(Cl)Cl)C1C(=O)OCc1cccc(Oc2ccccc2)c1` (stereo not drawn), the outcome with TIMP1, TIMP1 (gene 7076) was “inactive”; in assay [1], “inactive”; in assay [2], “inactive”; in assay [3], “inactive”; in [5] it was “inactive”; in assay [6], “inactive”. Moreover, the call in [7], in [8], in [9], in [10], in assay [11] and in assay [12] was inactive. Moreover, the result in [13], in [15], in assay [16], in assay [17], in assay [18] and in [19] was inactive. In [4], the half-maximal activity concentration (AC50) is 14.6 µM (active).

`CCCN(CCC)c1c([N+](=O)[O-])cc(C(F)(F)F)c(N)c1[N+](=O)[O-]`: the outcome was “inactive” with TIMP1, TIMP1 (gene 7076); “inactive” in assay [1]; “inactive” in assay [3]; “inactive” in assay [5]; “inactive” in assay [7]; “inactive” in [17]. Moreover, the molecule was called inactive in [18] and in assay [19]. For the same molecule, the AC50 in assay [2] is 22.5 µM (active); in assay [4] it was 6.48 µM (active); in assay [6] it was 28.9 µM (active); in assay [9] it was 23.1 µM (active); in assay [10], 37.8 µM (active); in [11], 44.7 µM (active). The AC50 in assay [12] is 81.1 µM (active); in assay [13] it was 20.7 µM (active); in [14] it was 67.5 µM (active); in [15], 21.4 µM (active); in assay [16] it was 44.2 µM (active).

By AC50 is commonly meant the midpoint of the concentration-response curve, whichever way the signal moves.
